Screening results (PubChem)
Most compounds without a hit are left out; they make up all but 3.3% or so of the library.
LmPK inh: blocks Leishmania mexicana pyruvate kinase activity. AID 1721. Potency, µM (top dose mostly 57.5 µM), inactives show top-dose activity change, negative = inhibition, hits mostly inhibitors. Q27686. purified LmPK, Kinase-Glo ATP luminescence, 1 h. 0.37% of 290,000 active; also: % is scaled to controls: 0 for no effect and ±100 for the full control effect
Target sequence (Q27686 whole entry, looked up): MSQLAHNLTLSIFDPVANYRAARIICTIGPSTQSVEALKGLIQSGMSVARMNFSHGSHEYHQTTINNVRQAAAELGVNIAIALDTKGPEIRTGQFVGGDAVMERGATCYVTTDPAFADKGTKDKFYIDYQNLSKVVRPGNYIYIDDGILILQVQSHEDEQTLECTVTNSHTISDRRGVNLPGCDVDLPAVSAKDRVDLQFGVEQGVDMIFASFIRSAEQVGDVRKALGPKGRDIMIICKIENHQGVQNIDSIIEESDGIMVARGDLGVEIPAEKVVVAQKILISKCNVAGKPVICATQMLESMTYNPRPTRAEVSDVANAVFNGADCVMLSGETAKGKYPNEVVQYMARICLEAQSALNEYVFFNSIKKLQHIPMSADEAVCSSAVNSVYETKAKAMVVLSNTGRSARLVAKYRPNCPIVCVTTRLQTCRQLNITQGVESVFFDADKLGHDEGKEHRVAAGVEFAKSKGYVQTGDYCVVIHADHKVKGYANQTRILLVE
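Screened at intermediate enzyme activity to detect both inhibitors and activators: LmPK at 0.1 nM, with a 0.5 nM enzyme column as activation reference. PEP 0.5 mM, ADP 0.1 mM; ATP detected by luminescence after 1 h.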
RE007 growth inh: less growth of the S. pombe RE007 Vpr strain; Potency, µM (series often up to 92.2 µM), inactives show at the highest dose activity change, negative = less growth, hits mostly inhibitors; S. pombe RE007 Vpr strain, BacTiter-Glo ATP luminescence, 24 h; AID 651644; 0.21% of 360,000 active; active = well fitted falling curve with a large enough effect; inconclusive = small, poorly fitted or top-dose-only effect; inactive = no such curve, though single readings can be large or run the other way; also: % is scaled to controls: 0 for no effect and ±100 for the full control effect; nearly all actives have a fitted effect of over 50% in size
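Fission yeast strain RE007, carrying one chromosomally integrated HIV-1 vpr copy, was seeded at OD 0.01 in PMG+AL medium with 23 nL pinned compound. After 24 h at 30 °C and 99% humidity, viability was read by BacTiter-Glo luminescence.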
NS1 inh: inhibitors of influenza NS1 protein function; 0.4% of 270,000 active; Potency, µM (top dose mostly 46.1 µM), inactives show at the top dose activity, positive = more growth; calls by dose curve; also: actives are rising curves; nearly all actives have a fitted effect of over 50% in size
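Read-out: OD600 growth recovery of NS1-expressing budding yeast. Cells grown overnight at 30C in -URA glucose medium, washed, resuspended and diluted 1:100 in 2% galactose assay medium, pH 6.0. Same strain lacking NS1 served as positive control.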
Sm TGR block: S. mansoni TGR enzyme inhibition. AID 485364. 3% of 360,000 active. Potency, µM (titrated, usually from 114 µM), for the others: at the highest dose activity change, negative = inhibition, most hits filed as inhibitors. purified TGR, DTNB reduction, TNB absorbance 405 nm. Q962Y6; also: % is scaled to controls: 0 for no effect and ±100 for the full control effect; nearly all actives have a fitted effect of over 60% in size
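First, TGR (20 nM dispensed) and NADPH were mixed with compound. Second, a 15 min room-temperature incubation followed. Third, further NADPH and then DTNB were added to start the reaction. Finally, TNB absorbance was monitored kinetically.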
SARS PLP yeast: inhibitors of SARS-CoV papain-like protease in yeast; S. cerevisiae expressing SARS-CoV PLpro, growth rescue; Potency, µM (highest dose often 32.9 µM), for inactives: at the top dose activity, positive = growth rescue, usual class: activators; 0.19% of 330,000 active; calls by dose curve; also: 0% is about no effect; nearly all actives have a fitted effect of over 55% in size
Tb PYK inh: blocks Trypanosoma brucei pyruvate kinase | Q57TT1 | TbPYK enzyme, Kinase-Glo Plus ATP luminescence, 45 min | Potency, µM (titrated, usually from 76.8 µM), without a hit: at the top dose activity, negative = inhibition, usual class: inhibitors | 0.12% of 410,000 active; also: % is scaled to controls: 0 for no effect and ±100 for the full control effect; nearly all actives have a fitted effect of over 50% in size
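Luminescence from Kinase-Glo Plus, added after a 45-minute room-temperature reaction, served as the end-point read-out. The enzyme and substrate were preincubated with compound before ADP (130 uM final) initiated turnover. Concentration-effect curves came from normalized qHTS data.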
Active calls of the source: *; ? = inconclusive; · = no result given; [ ] = dose if it differs, or a comment. Unless noted, calls follow the shape of the dose curve; as a rule, active = well fitted curve in the direction sought with a large enough effect; inconclusive = small, poorly fitted or top-dose-only effect, or another doubt; inactive = no such curve, though single readings can be large; an effect the other way counts as inactive or inconclusive. Potency is read from the fitted curve at half-maximal effect.

SMILES	LmPK inh	RE007 growth inh	NS1 inh	Sm TGR block	SARS PLP yeast	Tb PYK inh
Cn1cnc([N+](=O)[O-])c1Nc1ccc(O)cc1	5%	4%	-3%	25µM*	13%	-1%
CCOC(=O)NC(N(O)c1cccc(Cl)c1)C(Cl)(Cl)Cl (configuration not stated)	15%	2%	-1%	28µM*	-1%	-6%
CCc1ccc(C(=O)c2cn(CC(=O)Nc3ccc(C)c(C)c3)c3ccccc3c2=O)cc1	·	·	·	-14%	·	3%
Cc1nnsc1C(=O)Oc1ccccc1Cl	·	·	·	45µM*	·	-5%
CC(C)c1ccc(N2C(=O)NC(=O)/C(=C/c3cnc(-c4ccccc4)nc3)C2=O)cc1	2%	-2%	4%	3.5µM*	8%	-5%
O=C(/C=C/c1cn(CC(O)CN2CCCCCC2)c2ccccc12)c1ccc(Br)cc1 (configuration not stated)	·	·	·	-28%	·	-3%
COc1ccc2[nH]cc(CCNC(=O)c3cnn(-c4ccc(C)cc4)c3C3CCN(C(=O)OC(C)(C)C)CC3)c2c1	·	·	·	7%	·	-2%
O=C(N/N=C/C(Cl)=C/c1ccc([N+](=O)[O-])cc1)C(=O)Nc1ccccc1C(=O)O	-15%	-24%	9%	14µM*	-1%	-11%
CC(C)OP(=O)(OC(C)C)C1(NS(=O)(=O)c2ccc(Cl)cc2)C=C(Cl)C(=O)C(Cl)=C1	0%	-8%	-26%	0.79µM*	2%	?
CC(C)CN(CC(C)C)c1ccc(C=C2C(=O)NC(=S)NC2=O)cc1[N+](=O)[O-]	15%	-7%	16%	1.1µM*	-2%	-26%
COc1ccc(NC(=O)C=C(C)C)cc1Cl	16µM*	-26%	-53%	-4%	·	-12%
NS(=O)(=O)c1cccc(NS(=O)(=O)c2ccc(/C=C/C(=O)O)cc2)c1	5%	18%	5%	25µM*	3%	5%
C=C1C2c3ccccc3C(CC2(C)O[Si](C)(C)C)N1C(=O)OC (configuration not stated)	0%[11.5 µM]	·	·	·	·	·
Cc1nn(C)c(C(=O)Sc2cccc(Cl)c2)c1[N+](=O)[O-]	3%	-30%	-30%	1.4µM*	0%	1%
Cn1c(=O)c(C(=O)COC(=O)c2cc(-c3ccco3)nc3ccccc23)c(N)n(CC2CC2)c1=O	5%	·	?	3.5µM*	1%	·
O=C(O)CCCc1ccc2ccc3ccccc3c2c1	·	·	-16%	·	·	·
Cc1ccc(NC(=S)Nc2cccnc2)c(S(=O)(=O)N2CCCCC2)c1	1%	4%	·	14µM*	0%	-8%
O=C(COC(=O)CCC(=O)c1ccc(F)cc1)NCc1ccc(Cl)cc1	·	-1%	·	·	-4%	-4%
Cc1ccc(-n2c(=O)c3c4c(sc3n(Cc3ccccc3C)c2=O)CCC4)cc1C	·	·	·	8%	·	1%
COc1cc(N2C(=O)C=CC2=O)c(OC)cc1Cl	14µM*	40µM*	-70%	0.71µM*	-6%	?
O=C(O)CN1C(=O)/C(=C\c2cccc(OCc3ccccc3)c2)SC1=S	4%	14%	-28%	0.5µM*	1%	-8%
COc1ccc(C(=O)N(C)Cc2ccc(C)o2)cc1OC1CCN(C(C)=O)CC1	1%	7%	-4%	25µM*	1%	-7%
Cc1oc2ncn(CC(C)C)c(=O)c2c1C(=O)NCCCN1CCC(C)CC1	·	·	·	-8%	·	2%
Cc1nonc1C(=O)N/N=C/c1ccc(O)c(O)c1	13µM*	?	5%	6%	27%	?
O=C(N/C=C/c1ccco1)NCc1ccccc1	3%	13%	·	25µM*	8%	-37%
SMILES	LmPK inh	RE007 growth inh	NS1 inh	Sm TGR block	SARS PLP yeast	Tb PYK inh
O=C(CSc1nnc2c(n1)[nH]c1ccccc12)OCc1ccccc1	8%	19%	-3%	9%	7%	-8%
Cc1ccc(C(=O)N2c3nc(-c4ccco4)nn3C3(CCCCC3)[C@@H]3CCCC[C@@H]32)cc1	·	·	·	11µM*	·	3%
O=C1OC(c2ccc(F)cc2)=C/C1=C\c1ccc(O)cc1	2%	-15%	7%	13µM*	-1%	-4%
c1ccc(-c2nc3ccccc3[nH]2)cc1	?	-22%	-75%	4%	-19%	4%
COC(=O)c1ccc([C@@H]2Nc3c(OC)ccc(C)c3[C@@H]3C=CC[C@@H]32)cc1	·	·	·	3.2µM*	·	-11%
COc1ccc(S(=O)(=O)NCC(c2ccco2)N2CCN(c3ccccc3F)CC2)cc1C (configuration not stated)	·	·	·	4%	·	7%
CC(C)N1CC2=C(OC(N)=C(C#N)C2c2cccnc2)/C(=C/c2cccnc2)C1 (configuration not stated)	-1%	-6%	-2%	-20%	1%	-2%
CCCCN(C(=O)c1cc(-c2ccco2)nc2ccccc12)c1c(N)n(CCCC)c(=O)[nH]c1=O	·	-5%	·	3.5µM*	-3%	-13%
COC(=O)N/N=C/c1cc(Br)ccc1O	-3%	-18%	-2%	11%	0%	-6%
CCOc1ccc(C(=O)CC(C(=O)O)N2CCCCC2)cc1 (configuration not stated)	·	-10%	·	6.3µM*	4%	-24%
CCOC(=O)/C=C(\C)Sc1cc(=O)oc2ccccc12	1%	23%	?	22µM*	-37%	0%
O=C(C=Cc1cccnc1)c1ccccc1	·	45µM*	·	·	·	-2%
O=c1c2ccccc2sn1-c1cc(S(=O)(=O)N2CCOCC2)ccc1N1CCOCC1	-5%	1%	10%	25µM*	8%	4.5µM*
CCOC(=O)C1CCN(c2nc3c(S(=O)(=O)c4ccccc4)nnn3c3ccsc23)CC1	·	·	·	-1%	·	-3%
COc1ccc(NC(=O)Cn2c(=O)oc3cc(S(=O)(=O)N4CCCC4)ccc32)cc1OC	·	·	·	-4%	·	0%
Cc1ccc(C(C2=C(O)CC(C)(C)CC2=O)C2C(=O)CC(C)(C)CC2=O)s1 (configuration not stated)	5%	12%	10%	?	-3%	?
CN(C)CCn1c(=O)n(Cc2ccco2)c(=O)c2c3c(sc21)CCCCC3	4%	12%	-1%	7%	2%	-14%
CCOc1ccc(N2C(=O)CC(N3CCN(C(=O)CN4CCCC4)CC3)C2=O)cc1 (configuration not stated)	-1%	-16%	-46%	35µM*	-25%	-12%
CC(COc1cccc2ccccc12)CN1CCN(C)CC1 (configuration not stated)	-5%	-27%	-5%	25µM*	0%	4%
